Some test systems named below: SR leukemia; RPMI-8226 leukemia; OVCAR-8 ovarian; OVCAR-5 ovarian; OVCAR-4 ovarian; SK-OV-3 ovarian; IGROV1 ovarian; OVCAR-3 ovarian; HS 578T breast; NCI/ADR-RES ovarian.
Holding throughout (test): NCI-60 one-dose screen, 48 h (100 = growth as untreated, 0 = no growth, -100 = all killed)
Holding throughout (conditions): 10 µM

Compounds without any hit were thinned out: in the full panel of roughly 83,000, 20% have a hit.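 Note: values are percent growth. 100 is the growth of untreated cells, values between 100 and 0 indicate rising inhibition; between -100 and 0 indicates cell death.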 Values without a mark were called inactive. Activity calls are given as the source filed them. Rule for the calls: active = growth percent below 10; inactive = the rest.

In the case of `O=C(NC(=S)N1CCN(c2ncnc3c2cnn3-c2ccccc2)CC1)c1ccc(Cl)cc1`, the growth in the test on SR leukemia was 13.9%; with RPMI-8226 leukemia, 69.1%; in the test on OVCAR-8 ovarian, 38.3%; in the test with OVCAR-5 ovarian, 83.8%; in the test on OVCAR-4 ovarian it was 16.5%; in the test on SK-OV-3 ovarian, 41.8%. Moreover, the growth in the test on IGROV1 ovarian was 70.9%; in the test with OVCAR-3 ovarian, 48.1%; in the test on HS 578T breast, 32.7%; in the test on NCI/ADR-RES ovarian, 28.1%.

Regarding `CCOC(=O)C(Cc1ccccc1)N1C(=O)/C(=C/N2N=C(c3ccc(OC)cc3)CC2c2ccc3ccccc3c2)SC1=S` (stereo not given), the growth in the test on SR leukemia is 6.53% (active); in the test on RPMI-8226 leukemia, 4.07% (active); in the test with OVCAR-8 ovarian, 17.1%; in the test on OVCAR-5 ovarian it was 39.3%; in the test on OVCAR-4 ovarian it was 35.1%; with SK-OV-3 ovarian, 9.93% (active). In addition, the growth in the test on IGROV1 ovarian is 13%; with OVCAR-3 ovarian, 15.1%; with HS 578T breast it was 1.03% (active); with NCI/ADR-RES ovarian, 54.1%.

As to `CC[C@]12C=CCN3CC[C@@]4(c5cc(C#CCNc6ccc(C)c(Nc7nccc(-c8cccnc8)n7)c6)c(OC)cc5N(C)[C@H]4[C@@](O)(C(=O)OC)[C@@H]1OC(C)=O)C32` (stereo not given in full), the growth is 21.3% with SR leukemia; 38.5% in the test with RPMI-8226 leukemia; 48.6% with OVCAR-8 ovarian; 81.9% in the test with OVCAR-5 ovarian; 41.4% in the test with OVCAR-4 ovarian; 110% in the test on SK-OV-3 ovarian. The growth with IGROV1 ovarian was 60.7%; in the test with OVCAR-3 ovarian, 48.1%; in the test with HS 578T breast it was 55.7%; in the test on NCI/ADR-RES ovarian it was 54.4%.

Turning to `COc1ccc(-c2nc(-c3ccccc3)c(-c3ccccc3)n2-c2ccc(S(=O)(=O)Nc3ncccn3)cc2)cc1OC`, the growth with SR leukemia is 68.9%; with RPMI-8226 leukemia it was 60.3%; in the test with OVCAR-8 ovarian it was 90.2%; in the test with OVCAR-5 ovarian, 82.8%; with OVCAR-4 ovarian it was 87%; in the test on SK-OV-3 ovarian, 95%. Further, the growth was 85.5% in the test on IGROV1 ovarian, 90.1% in the test with OVCAR-3 ovarian, 50.9% with HS 578T breast and 96.7% in the test on NCI/ADR-RES ovarian.

For the compound `O=c1[nH]c2ccccc2cc1CSc1ccc(Nc2nccc(-c3ccc(Cl)cc3)n2)cc1`, the growth in the test on SR leukemia is 59.2%; with RPMI-8226 leukemia it was 21.2%; in the test on OVCAR-8 ovarian, -52.9% (active); with OVCAR-5 ovarian, -19.5% (active); in the test on OVCAR-4 ovarian it was -76.8% (active); with SK-OV-3 ovarian, -15.1% (active). For the same compound, the growth in the test with IGROV1 ovarian is 11%; in the test on OVCAR-3 ovarian, -73.9% (active); in the test with HS 578T breast, -22.1% (active); in the test on NCI/ADR-RES ovarian, -39% (active).

As for `Cn1cc(-c2cc(N)n3nc(-c4c[nH]c5ccc(Br)cc45)cc3n2)c2cccnc21`, the growth was -23.6% (active) in the test with SR leukemia; 3.37% (active) in the test on RPMI-8226 leukemia; -68.8% (active) in the test on OVCAR-8 ovarian; -87.4% (active) with OVCAR-5 ovarian; -42.2% (active) with OVCAR-4 ovarian; -72.6% (active) with SK-OV-3 ovarian. Also, the growth with IGROV1 ovarian is -69.8% (active); in the test on OVCAR-3 ovarian, -78.9% (active); in the test on HS 578T breast it was -38.8% (active); in the test on NCI/ADR-RES ovarian, -55.7% (active).

Take `CC(=O)Nc1ccc(-c2cn(-c3cccc(C(=O)Nc4ccc(F)c(C(F)(F)F)c4)c3)nn2)cn1`: the growth in the test with SR leukemia was 34.6%; in the test with RPMI-8226 leukemia, 66.6%; in the test with OVCAR-8 ovarian it was 2.67% (active); in the test on OVCAR-5 ovarian, 89.1%; in the test on OVCAR-4 ovarian, 13.5%; in the test with SK-OV-3 ovarian, 90.8%. Further, the growth is 43.2% in the test on IGROV1 ovarian, 24.9% in the test on OVCAR-3 ovarian, 7.97% (active) in the test with HS 578T breast and 86.3% with NCI/ADR-RES ovarian.

On to `O=C(CNc1nc(-c2ccccc2)cs1)Nc1ccc(Br)cc1`, for which the growth in the test on SR leukemia is -18.8% (active); in the test with RPMI-8226 leukemia it was -5.37% (active); in the test with OVCAR-8 ovarian, -5.23% (active); in the test on OVCAR-5 ovarian, -96.3% (active); with OVCAR-4 ovarian, -49.9% (active); in the test on SK-OV-3 ovarian, 8.41% (active). For the same compound, the growth with IGROV1 ovarian was -75.4% (active); in the test with OVCAR-3 ovarian it was -77.7% (active); in the test with HS 578T breast it was 16.6%; in the test with NCI/ADR-RES ovarian, -16.7% (active).

Consider `N#Cc1ccc(NC(=O)CSc2ccc(-c3ccc(Br)cc3)nn2)cc1`, for which the growth is 46.6% in the test with SR leukemia; 57.6% with RPMI-8226 leukemia; 76.3% in the test on OVCAR-8 ovarian; 88.2% with OVCAR-5 ovarian; 59% in the test on OVCAR-4 ovarian; 86.1% in the test on SK-OV-3 ovarian. Also, the growth is 74.6% with IGROV1 ovarian, 76.6% in the test with OVCAR-3 ovarian, 72.9% in the test with HS 578T breast and 35.7% with NCI/ADR-RES ovarian.

Take `COc1ccc(CN2[C@@H](C(=O)NCc3ccc(C(=O)NO)cc3)Cc3c([nH]c4ccccc34)[C@@H]2C)cc1`: the growth is 14.5% with SR leukemia; 20.1% in the test on RPMI-8226 leukemia; 27.9% in the test on OVCAR-8 ovarian; 4.29% (active) with OVCAR-5 ovarian; 40.1% in the test on OVCAR-4 ovarian; -8.39% (active) with SK-OV-3 ovarian. The growth in the test on IGROV1 ovarian is 12.4%; in the test with OVCAR-3 ovarian it was 11.1%; in the test with HS 578T breast it was -5.59% (active); in the test on NCI/ADR-RES ovarian it was 68.8%.

For `CCNCCCn1c2c(c3cc(OC)c(OC)cc3c1=O)C(=O)c1cc3c(nc1-2)OCO3`, the growth is -7.45% (active) in the test on SR leukemia; -34.7% (active) with RPMI-8226 leukemia; -64.5% (active) in the test on OVCAR-8 ovarian; -88.7% (active) in the test with OVCAR-5 ovarian; 57.9% in the test with OVCAR-4 ovarian; 35.4% in the test on SK-OV-3 ovarian. The growth in the test on IGROV1 ovarian is 18.4%; in the test with OVCAR-3 ovarian, -90.1% (active); in the test on HS 578T breast it was 97.4%; in the test on NCI/ADR-RES ovarian, -30.8% (active).

Consider `C=C1CCC2C3(C)COC(c4c(F)cccc4F)OC3CCC2(C)C1CC(O)C1=CCOC1=O` (stereo not given), for which the growth in the test on SR leukemia is 32.8%; with RPMI-8226 leukemia, 12.6%; with OVCAR-8 ovarian, 7.07% (active); in the test on OVCAR-5 ovarian, 82.9%; with OVCAR-4 ovarian it was 60.2%; in the test on SK-OV-3 ovarian, 100%. Also, the growth in the test with IGROV1 ovarian is 59.3%; with OVCAR-3 ovarian it was 38.2%; in the test with HS 578T breast, 76.1%; with NCI/ADR-RES ovarian, 11.6%.

As for `CC(C)C1=C[C@@]23CC[C@@H]4[C@](C)(CCC[C@]4(C)C(=O)NCc4ccccc4)[C@H]2C[C@@H]1[C@H]1C(=O)OC(=O)[C@H]13`, the growth was 6.39% (active) in the test on SR leukemia; 24.7% in the test on RPMI-8226 leukemia; 42.7% with OVCAR-8 ovarian; 93.6% in the test on OVCAR-5 ovarian; 49.8% with OVCAR-4 ovarian; 74.5% with SK-OV-3 ovarian. The growth was 31.1% with IGROV1 ovarian, 42% in the test with OVCAR-3 ovarian, 44.6% in the test with HS 578T breast and 37.4% in the test on NCI/ADR-RES ovarian.

The record behind these values is PubChem BioAssay (NCI).
